The values below come from PubChem BioAssay (Tox21).

The structures appear in SMILES notation. A number with no mark means an inactive call. Results filed as inconclusive are left out. Activity calls are given as the source filed them. Unless noted, calls come from the whole dose curve.

The target in assay [1] is Estrogen receptor beta (Homo sapiens) (UniProt Q92731). Nature of the assay: qHTS assay to identify small molecule antagonists of the estrogen receptor beta (ER-beta) signaling pathway (AID 1259378; active = well fitted inhibition curve with a large enough effect in the signal ratio in the repeat runs, not every such curve was filed as active; the % refers to the signal ratio; note: potency is the fitted concentration of half-maximal effect). In a few lines: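 ER-beta-UAS-bla HEK293T (GripTite) cells in 2% charcoal-stripped FBS medium were preincubated 6 hr at 37C, dosed with compound, then stimulated with 1 nM E2 (final) for 16 hr; beta-lactamase reporter read by B/G FRET fluorescence after 2 hr substrate loading.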

Assay [2] is described as follows: qHTS assay to identify small molecule agonists of the androgen receptor (AR) signaling pathway in the presence of an antagonist - cell viability counter screen (AID 1259379; active = well fitted curve in the direction sought with a large enough effect in the repeat runs; an effect the other way counts as inactive or inconclusive; note: nearly all actives have a fitted effect of over 25% in size; note: potency is the fitted concentration of half-maximal effect;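 for activity change, negative = cytotoxicity: MDA-kb2 human breast cancer cells carrying an MMTV luciferase reporter; series mostly up to about 92 µM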). The method in brief: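 Viability counter screen: CellTiter-Fluor fluorescence, measured in the same wells as the luciferase read-out. MDA-kb2 cells, 3,000/well, with nilutamide at 3.0uM final and compounds at 15 concentrations, 16 hr at 37C, 0% CO2.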
For orientation: Quantitative high-throughput screening tests each substance at several concentrations.

The nature of assay [3]: qHTS assay to identify small molecule agonists of the estrogen receptor beta (ER-beta) signaling pathway - cell viability counter screen (AID 1259380; active = well fitted curve in the direction sought with a large enough effect in the repeat runs; an effect the other way counts as inactive or inconclusive; note: nearly all actives have a fitted effect of over 30% in size; note: potency is the fitted concentration of half-maximal effect). The method in brief: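 Luminescence read-out (CellTiter-Glo, 30 min, room temp) taken in the same wells as the beta-lactamase reporter assay; ER-beta-UAS-bla HEK293T cells exposed to DMSO-dissolved compounds for 16 hr at 37C in 2% charcoal-stripped FBS medium.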

The target in assay [4] is Androgen receptor (Homo sapiens) (UniProt P10275). The assay is described as follows: qHTS assay to identify small molecule agonists of the androgen receptor (AR) signaling pathway in the presence of an antagonist (AID 1259381). Note: nearly all actives have a fitted effect of over 15% in size. In a few lines:
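Luciferase read-out (ONE-Glo, 30min room temperature) in MDA-kb2 MMTV-reporter cells; agonist mode run in presence of AR antagonist nilutamide, 3.0uM final. Compounds tested as 15-point series, 16hr exposure at 37C, 0% CO2.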

Assay [5] in a line: qHTS assay to identify small molecule antagonists of the estrogen receptor beta (ER-beta) signaling pathway - cell viability counter screen (AID 1259382; active = well fitted curve in the direction sought with a large enough effect in the repeat runs; an effect the other way counts as inactive or inconclusive; note: nearly all actives have a fitted effect of over 55% in size; note: potency is the fitted concentration of half-maximal effect; for activity change, negative = cytotoxicity: series mostly up to about 92 µM). The method in brief:
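Luminescent ATP read-out (CellTiter-Glo, 30 min, RT) taken in the same wells as the bla reporter assay. HEK293T ER-beta-UAS-bla cells in 2% charcoal-stripped FBS were exposed to compounds with 1nM E2 for 16 hr at 37C.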

Assay [6] deals with Estrogen receptor (Homo sapiens) (UniProt P03372). Nature of the assay: qHTS assay to identify small molecule agonists of the estrogen receptor alpha (ER-alpha) signaling pathway in the presence of an antagonist (AID 1259383). Note: top concentration of the series differs between compounds; nearly all actives have a fitted effect of over 15% in size. In a few lines: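 Luciferase luminescence (ONE-Glo, 30min at room temperature) measured in VM7Luc4E2 cells after 22hr compound exposure at 15 concentrations, with 10.0nM ICI-182,780 final present; cells express endogenous ER-alpha and carry four EREs upstream of luciferase.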

Assay [7] can be described thus: qHTS assay to identify small molecule agonists or antagonists of the thyroid stimulating hormone receptor (TSHR) signaling pathway - wild type cell line counter screen (AID 1259384). The method in brief: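 Wild-type HEK293 cells were plated 18 h at 37 C/5% CO2, pin-dosed with compound plus Ro20-1724 medium, held 30 min at room temperature, then given cAMP-d2 and anti-cAMP-cryptate; fluorescence was read after 1 h. Fifteen concentrations, triplicate.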

Assay [8] can be described thus: qHTS assay to identify small molecule agonists of the estrogen receptor alpha (ER-alpha) signaling pathway in the presence of an antagonist - cell viability counter screen (AID 1259386; active = well fitted curve in the direction sought with a large enough effect in the repeat runs; an effect the other way counts as inactive or inconclusive; note: series mostly up to about 92 µM; nearly all actives have a fitted effect of over 30% in size). In a few lines: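 Read-out: CellTiter-Fluor fluorescence after 1hr reagent incubation, measured in the same wells as the luciferase readout. VM7Luc4E2 cells were exposed to 15 compound concentrations with 10.0nM ICI-182,780 for 22hr at 37C.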

The target in assay [9] is Progesterone receptor (Homo sapiens) (UniProt P06401). Nature of the assay: qHTS assay to identify small molecule agonists of the progesterone receptor (PR) signaling pathway (AID 1346784). Note: nearly all actives have a fitted effect of over 30% in size. In a few lines: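 Agonist qHTS: compounds pinned onto 3,000 PR-UAS-bla HEK 293T cells per well in charcoal-stripped serum medium, 16hr at 37C, then beta-lactamase activity measured by LiveBLAzer FRET fluorescence after 2 hours at room temperature.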

For assay [10], the target named is Thyrotropin receptor (Homo sapiens) (UniProt P16473). Nature of the assay: qHTS assay to identify small molecule antagonists of the thyroid stimulating hormone receptor (TSHR) signaling pathway (AID 1259385). Note: nearly all actives have a fitted effect of over 20% in size. Note: potency is the fitted concentration of half-maximal effect. In a few lines: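 TSHR-HEK293 cells were plated and held 18 h at 37C/5% CO2, then given compound plus Ro20-1724 and stimulated with TSH at 1.5 ng/mL final. After 30 min at room temperature, cAMP was detected with cAMP-d2/anti-cAMP-cryptate (1 h) by fluorescence.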
% is set by controls: 0 for no effect and ±100 for the full control effect.

Chain of Estrogen receptor (Homo sapiens) (P03372 whole entry, looked up): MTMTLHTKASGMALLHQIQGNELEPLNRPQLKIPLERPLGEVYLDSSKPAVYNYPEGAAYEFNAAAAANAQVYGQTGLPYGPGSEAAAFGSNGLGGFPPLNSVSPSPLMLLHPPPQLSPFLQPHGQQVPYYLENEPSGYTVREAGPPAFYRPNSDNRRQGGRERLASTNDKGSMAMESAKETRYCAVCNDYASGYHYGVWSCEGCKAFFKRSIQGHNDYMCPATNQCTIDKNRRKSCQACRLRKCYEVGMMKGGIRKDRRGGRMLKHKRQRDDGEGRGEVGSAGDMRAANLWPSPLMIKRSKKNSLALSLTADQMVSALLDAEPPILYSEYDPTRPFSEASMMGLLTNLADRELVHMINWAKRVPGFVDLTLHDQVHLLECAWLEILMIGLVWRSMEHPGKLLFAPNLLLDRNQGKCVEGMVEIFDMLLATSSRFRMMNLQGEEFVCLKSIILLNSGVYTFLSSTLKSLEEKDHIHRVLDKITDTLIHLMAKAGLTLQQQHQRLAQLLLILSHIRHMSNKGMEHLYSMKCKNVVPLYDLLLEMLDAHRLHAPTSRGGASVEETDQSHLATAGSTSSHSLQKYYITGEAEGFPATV
Chain of Estrogen receptor beta (Homo sapiens) (Q92731 whole entry, looked up): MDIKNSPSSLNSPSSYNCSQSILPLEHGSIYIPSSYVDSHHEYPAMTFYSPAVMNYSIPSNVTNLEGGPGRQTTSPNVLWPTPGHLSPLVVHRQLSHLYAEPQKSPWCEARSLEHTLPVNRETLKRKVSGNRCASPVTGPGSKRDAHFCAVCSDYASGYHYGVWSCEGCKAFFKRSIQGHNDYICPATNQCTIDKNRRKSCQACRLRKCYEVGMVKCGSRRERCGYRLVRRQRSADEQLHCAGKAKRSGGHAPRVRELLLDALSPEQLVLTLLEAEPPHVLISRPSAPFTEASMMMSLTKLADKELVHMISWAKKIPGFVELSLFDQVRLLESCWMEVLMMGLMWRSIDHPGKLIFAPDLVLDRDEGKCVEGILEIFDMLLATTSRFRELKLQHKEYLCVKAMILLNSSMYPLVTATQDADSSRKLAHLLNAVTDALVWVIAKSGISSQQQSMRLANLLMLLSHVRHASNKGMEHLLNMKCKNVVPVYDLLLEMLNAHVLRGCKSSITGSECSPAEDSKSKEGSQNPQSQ
Chain of Androgen receptor (Homo sapiens) (P10275 whole entry, looked up): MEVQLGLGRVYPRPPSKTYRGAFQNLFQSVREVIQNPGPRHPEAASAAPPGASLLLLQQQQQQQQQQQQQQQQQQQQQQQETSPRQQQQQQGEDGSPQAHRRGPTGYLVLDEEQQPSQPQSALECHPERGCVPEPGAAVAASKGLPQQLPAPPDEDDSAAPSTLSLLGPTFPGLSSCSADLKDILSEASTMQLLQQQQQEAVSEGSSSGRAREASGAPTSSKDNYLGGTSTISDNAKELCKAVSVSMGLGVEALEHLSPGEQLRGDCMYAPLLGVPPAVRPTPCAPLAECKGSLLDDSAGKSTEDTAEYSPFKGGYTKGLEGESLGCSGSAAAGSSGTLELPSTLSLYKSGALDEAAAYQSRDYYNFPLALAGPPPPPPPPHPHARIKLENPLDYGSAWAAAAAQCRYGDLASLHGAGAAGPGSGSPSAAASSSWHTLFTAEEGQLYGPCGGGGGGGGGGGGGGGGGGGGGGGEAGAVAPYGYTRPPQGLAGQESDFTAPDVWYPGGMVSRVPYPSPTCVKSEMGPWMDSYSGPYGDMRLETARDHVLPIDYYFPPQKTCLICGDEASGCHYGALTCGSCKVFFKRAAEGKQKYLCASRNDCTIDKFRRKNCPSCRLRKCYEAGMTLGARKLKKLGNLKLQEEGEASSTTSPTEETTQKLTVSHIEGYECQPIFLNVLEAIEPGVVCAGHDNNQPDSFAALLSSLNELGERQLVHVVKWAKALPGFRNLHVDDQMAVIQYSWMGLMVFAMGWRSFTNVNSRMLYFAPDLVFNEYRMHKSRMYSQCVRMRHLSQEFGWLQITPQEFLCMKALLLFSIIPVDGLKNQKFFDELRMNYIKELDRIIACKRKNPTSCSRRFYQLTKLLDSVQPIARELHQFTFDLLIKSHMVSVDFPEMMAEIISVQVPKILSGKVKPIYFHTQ
Chain of Progesterone receptor (Homo sapiens) (P06401 whole entry, looked up): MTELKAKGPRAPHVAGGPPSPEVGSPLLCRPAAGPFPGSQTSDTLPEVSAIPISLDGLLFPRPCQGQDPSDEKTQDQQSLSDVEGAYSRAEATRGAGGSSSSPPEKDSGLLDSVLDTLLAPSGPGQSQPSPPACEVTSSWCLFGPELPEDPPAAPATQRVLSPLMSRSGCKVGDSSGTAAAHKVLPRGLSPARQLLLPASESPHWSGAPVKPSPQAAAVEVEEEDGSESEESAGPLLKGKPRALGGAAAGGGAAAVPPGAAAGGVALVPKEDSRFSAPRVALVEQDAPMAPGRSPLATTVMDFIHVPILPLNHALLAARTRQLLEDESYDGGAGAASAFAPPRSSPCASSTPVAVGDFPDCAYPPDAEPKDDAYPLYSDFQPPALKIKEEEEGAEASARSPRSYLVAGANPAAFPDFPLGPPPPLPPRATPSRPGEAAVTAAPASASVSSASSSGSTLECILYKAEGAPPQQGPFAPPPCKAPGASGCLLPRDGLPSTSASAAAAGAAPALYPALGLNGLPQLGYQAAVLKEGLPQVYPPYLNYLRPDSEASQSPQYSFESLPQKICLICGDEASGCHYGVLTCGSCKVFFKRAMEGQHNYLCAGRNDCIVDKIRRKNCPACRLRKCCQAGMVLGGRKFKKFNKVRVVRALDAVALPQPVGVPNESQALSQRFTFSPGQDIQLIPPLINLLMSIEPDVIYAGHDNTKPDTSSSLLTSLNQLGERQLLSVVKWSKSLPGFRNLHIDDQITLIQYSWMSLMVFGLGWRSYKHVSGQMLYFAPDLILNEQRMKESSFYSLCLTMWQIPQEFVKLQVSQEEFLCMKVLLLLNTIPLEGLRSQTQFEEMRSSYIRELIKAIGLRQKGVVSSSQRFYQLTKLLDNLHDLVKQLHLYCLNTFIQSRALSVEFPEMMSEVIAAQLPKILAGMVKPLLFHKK
Chain of Thyrotropin receptor (Homo sapiens) (P16473 whole entry, looked up): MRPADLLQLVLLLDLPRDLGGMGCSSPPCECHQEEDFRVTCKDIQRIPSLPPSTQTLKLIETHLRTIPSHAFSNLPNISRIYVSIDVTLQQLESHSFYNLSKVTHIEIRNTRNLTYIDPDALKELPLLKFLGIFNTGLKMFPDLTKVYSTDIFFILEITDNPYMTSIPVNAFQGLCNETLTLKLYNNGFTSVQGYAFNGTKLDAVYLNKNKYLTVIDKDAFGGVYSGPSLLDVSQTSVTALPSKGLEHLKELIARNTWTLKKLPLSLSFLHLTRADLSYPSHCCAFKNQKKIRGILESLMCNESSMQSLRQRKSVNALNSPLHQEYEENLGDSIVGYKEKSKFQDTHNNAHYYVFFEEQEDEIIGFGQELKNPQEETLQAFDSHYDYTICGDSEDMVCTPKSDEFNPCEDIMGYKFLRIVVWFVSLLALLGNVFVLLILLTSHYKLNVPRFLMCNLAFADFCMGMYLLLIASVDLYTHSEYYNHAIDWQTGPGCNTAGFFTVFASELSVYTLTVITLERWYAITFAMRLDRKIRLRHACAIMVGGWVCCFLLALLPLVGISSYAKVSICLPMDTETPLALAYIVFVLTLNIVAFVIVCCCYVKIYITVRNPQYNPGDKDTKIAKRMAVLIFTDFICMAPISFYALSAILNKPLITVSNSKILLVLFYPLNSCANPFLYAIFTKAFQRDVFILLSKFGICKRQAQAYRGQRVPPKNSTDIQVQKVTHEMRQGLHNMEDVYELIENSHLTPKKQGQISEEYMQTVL

As for `CCC(C)(C)c1cc(O)c(C(C)(C)CC)cc1O`, the Potency in assay [1] is 48.6 µM (active); in assay [2], 61.1 µM (active); in [3], 61.1 µM (active). For the same compound, the Potency result in assay [4], in [5], in [6] and in assay [8] was “inactive” in each case. Further, the compound was called inactive in [7] and in [9].

Turning to `C/C=C/C(=O)C1=C(C)CCCC1(C)C`, the Potency entry in assay [1], in assay [2], in [3], in [4], in assay [5] and in [6] was “inactive” throughout. The Potency result in [10] and in [8] was “inactive” throughout. Besides, the compound was called inactive in [7] and in assay [9].

As to `CCc1c(Br)c(Br)c(Br)c(Br)c1Br`, the Potency entry in [1], in assay [2], in assay [3], in [4], in [5] and in assay [6] was “inactive” in each case. The Potency result in assay [8] was “inactive”.

On to `CC1CCCCC1`, for which the Potency entry in [1], in assay [2], in [3], in assay [4], in assay [5] and in [6] was “inactive” in each case. Further, the Potency result in assay [8] is “inactive”. In addition, the compound was called inactive in [7] and in [9].

With `C[C@@H]1CC[C@H]2C(C)(C)[C@H]3C[C@@]12CC[C@@]3(C)O`, the Potency result in assay [1], in assay [2], in assay [3], in [4], in assay [5] and in [6] was “inactive” each time. The Potency entry in [10] and in [8] was “inactive” each time. Also, the result in assay [7] and in assay [9] was inactive.

For the compound `COCC(=O)O[C@]1(CCN(C)CCCc2nc3ccccc3[nH]2)CCc2cc(F)ccc2[C@@H]1C(C)C`, the Potency in assay [1] was 11.9 µM (active); in assay [2], 23.7 µM (active); in assay [3], 21.1 µM (active); in assay [5], 18.8 µM (active). Moreover, the Potency result in assay [4], in assay [6] and in assay [8] was “inactive” throughout. Further, the result in [7] was inactive.

`O=c1cccc[nH]1`: the Potency result in assay [1], in assay [2], in assay [3], in assay [4], in [5] and in assay [6] was “inactive” each time. Besides, the Potency entry in assay [10] and in assay [8] was “inactive” each time. The call in assay [7] and in assay [9] was inactive.

For `CCCCCCS`, the Potency entry in assay [1], in assay [2], in assay [3], in assay [4], in [5] and in assay [6] was “inactive” throughout. The Potency result in assay [10] and in [8] was “inactive” each time. Moreover, the call in assay [7] and in [9] was inactive.

Regarding `C[Si](C)(C)Cl`, the Potency entry in assay [1], in assay [2], in [3], in assay [4], in assay [5] and in assay [6] was “inactive” throughout. Further, the Potency result in assay [10] and in [8] was “inactive” throughout. The outcome in [7] and in assay [9] was inactive.

Regarding `C=CC/C=C/C/C=C/C/C=C/C`, the Potency entry in assay [1], in assay [2], in [3], in assay [4], in [5] and in [6] was “inactive” each time. Besides, the Potency result in assay [10] and in [8] was “inactive” throughout. Moreover, the result in assay [7] and in [9] was inactive.

Turning to `O=CC1CC1`, the Potency result in [1], in [2], in [3], in assay [4], in assay [5] and in assay [6] was “inactive” throughout. Further, the Potency result in assay [10] and in assay [8] was “inactive” each time. Besides, the result in assay [7] and in assay [9] was inactive.

As for `COc1ccccc1OCCNCC(O)COc1cccc2[nH]c3ccccc3c12` (stereo unspecified), the Potency was 7.5 µM (active) in [1]; 29.8 µM (active) in assay [2]; 9.44 µM (active) in assay [3]; 11.9 µM (active) in assay [5]; 33.5 µM (active) in [10]. Further, the Potency result in assay [4] and in assay [6] was “inactive” each time. Also, the compound was called inactive in assay [7].

`Cc1ccc(O)cn1`: the Potency result in [1], in [2], in assay [3], in assay [4], in [5] and in [6] was “inactive” each time. The Potency result in [10] and in [8] was “inactive” each time. In addition, the outcome in assay [7] was inactive.

In the case of `COc1ccccc1C=O`, the Potency entry in assay [1], in assay [2], in assay [3], in assay [4], in assay [5] and in assay [6] was “inactive” in each case. The Potency result in [10] and in assay [8] was “inactive” throughout. Further, the compound was called inactive in assay [7] and in [9].

`OCCCS`: the Potency result in [1], in assay [2], in assay [3], in [4], in assay [5] and in assay [6] was “inactive” throughout. Besides, the Potency result in assay [10] and in assay [8] was “inactive” in each case. Besides, the compound was classed as inactive in [7] and in assay [9].

With `NC(=O)C(=O)N/N=C/c1ccc([N+](=O)[O-])o1`, the Potency result in [1], in assay [2], in assay [3], in assay [4], in assay [5] and in assay [6] was “inactive” throughout. The Potency entry in assay [10] and in [8] was “inactive” throughout. Also, the call in assay [7] and in [9] was inactive.

`COc1nccnc1CC(C)C`: the Potency entry in assay [1], in assay [2], in [3], in [4], in assay [5] and in assay [6] was “inactive” throughout. Also, the Potency entry in assay [10] and in assay [8] was “inactive” each time. In addition, the outcome in assay [7] was inactive.

Consider `CC(C)(C)c1n[nH]c(=O)n(N)c1=O`, for which the Potency result in assay [1], in assay [2], in [3], in [4], in assay [5] and in assay [6] was “inactive” each time. The Potency result in [10] and in [8] was “inactive” each time. Besides, the compound was called inactive in assay [7] and in [9].

As for `Cc1cnccn1`, the Potency result in [1], in assay [2], in assay [3], in assay [4], in assay [5] and in assay [6] was “inactive” throughout. The Potency entry in assay [8] is “inactive”. Also, the compound was called inactive in assay [9].

In the case of `C=C/C=C/C=C/CCCCC`, the activity, negative = inhibition in [1] was -14.6% [at 19 µM]. In addition, the activity change, negative = cytotoxicity was 1.29% [at 19 µM] in [2], -7.99% [at 19 µM] in assay [3], 0.024% [at 19 µM] in assay [5] and -2.67% [at 19 µM] in assay [8]. Also, the results for the activation in [4], in assay [6] and in [9] were 5.43% [at 19 µM], -1.21% [at 19 µM] and -1.1% [at 19 µM], respectively. Also, in assay [7], the cAMP activity change is 0.413% [at 18.9 µM]. In addition, the activity change, negative = inhibition in assay [10] was 1.23% [at 19 µM].

Take `CCOB(OCC)OCC`: the Potency result in assay [1], in [2], in assay [3], in assay [4], in assay [5] and in [6] was “inactive” in each case. The Potency entry in [10] and in assay [8] was “inactive” each time. Further, the outcome in assay [7] and in assay [9] was inactive.

For the compound `Cc1cccc(C)n1`, the Potency entry in assay [1], in assay [2], in [3], in [4], in assay [5] and in assay [6] was “inactive” each time. Also, the Potency entry in [10] and in assay [8] was “inactive” each time. Further, the compound was classed as inactive in [7] and in assay [9].

Take `CCc1ccc(C)nc1`: the Potency result in assay [1], in [2], in assay [3], in assay [4], in assay [5] and in assay [6] was “inactive” each time. The Potency result in assay [8] is “inactive”. The compound was classed as inactive in assay [7] and in assay [9].
